PubChem BioAssay

The compounds below were run on Human papillomavirus type 1a E7 protein (residues 1-88) (assay: HPV1a E7 small-molecule binders, primary screen, biochemical, small-molecule microarray, residues 1-88, 635 nm (AID 1129)). Conditions: small-molecule microarray binding, fluorescence 635 nm; higher = more signal.

| Structure (SMILES) | composite z-score |
| --- | --- |
| Cc1ccc(S[C@]2(C(=O)NC3CC3)CC(=O)N(Cc3cc(C(F)(F)F)cc(C(F)(F)F)c3)[C@@H]2c2ccc(CO)cc2)cc1 | 0.489 |
| O=C/C=C/c1ccccc1Cl | -0.836 |
| COC(=O)[C@@]1(Cc2ccccc2N=[N+]=[N-])N=C(c2ccc(OCCCO)cc2)O[C@H]1c1ccccc1CN=[N+]=[N-] | 1.02 |
| COC(=O)C(CC#Cc1ccc2c(c1)[C@]1(C(=O)N2)[C@H](C(=O)N2CCCCCCC2)[C@H]2C(=O)O[C@H](c3ccccc3)[C@H](c3ccccc3)N2[C@@H]1c1ccc(O)cc1)C(=O)OC | -1.54 |
| C=CCC(OC(C)=O)[C@@H]1[C@@H](N(Cc2cccc3ccccc23)C(=O)c2ccc(C)cc2)c2cc(OCCCO)ccc2N1C(=O)c1ccc(-c2ccccc2)cc1 (stereo not given in full) | -0.0588 |
| CCOC(=O)C[C@H]1[C@H](OC(=O)c2ccccc2-c2ccccc2)[C@@H](NC(=O)C2CCCCC2)c2cc(OCCCO)ccc2N1C(=O)c1ccccc1 | 0.352 |
| CC(C)CNC(=O)[C@@]1(C)c2ccccc2C(=O)N(Cc2ccc(OC(F)(F)F)cc2)[C@H]1c1ccc(CO)cc1 | 0.325 |
| C=CC[C@]1(C(=O)O)N=C(c2ccc(OCCCO)cc2)O[C@H]1c1ccccc1 | -0.531 |
| O=C1OCC=C[C@H]2OC34C=CCN(Cc5ccccc5)C(=O)[C@H]3N(CCO)C(=O)[C@@H]4[C@@H]12 (stereo not given in full) | -0.766 |
| CO[C@@H]1COC(=O)CC=C[C@@H](C)[C@H](OC)COC(=O)CC=C[C@H]1C | -1.31 |
| CO[C@H]1COC(=O)[C@@H](C)COC(=O)[C@H](Cc2ccccc2)NC(=O)CC=C[C@H]1C | -0.0007 |
| CN(C)c1ccc(C(O)C2C=CC3C(=O)NC(=O)C3N2Nc2ccc(Cl)cc2Cl)cc1 (stereo not given) | 1.14 |
| COc1ccc([Si](C)(C)[C@H]2[C@H](CCO)O[C@@]3(C(=O)N(Cc4ccccc4)c4ccc(N5C(=O)c6cccc7cccc5c67)cc43)[C@@H]2C)cc1 | -0.333 |
| CO[C@@H]1COC(=O)CC=C[C@H](C)COC(=O)[C@H](Cc2ccccc2)NC(=O)CC=C[C@H]1C | -1.13 |
| CCOC(=O)C[C@H]1[C@H](OC(=O)Cc2ccc3c(c2)OCO3)[C@@H](NC(=O)CC(C)C)c2cc(OCCCO)ccc2N1C(=O)c1ccccc1 | 0.157 |
| CO[C@@H]1COC(=O)[C@H](COCc2ccccc2)NC(=O)CC=C[C@@H](C)[C@H](OC)COC(=O)[C@H](COCc2ccccc2)NC(=O)CC=C[C@H]1C | -0.47 |
| CC/C=C/C(=O)N(C[C@@H]1CCCO1)[C@@H]1CC(C(=O)NCCO)=C[C@H](Oc2c(I)cc(CO)cc2OC)[C@H]1O | 0.164 |
| CCC1=C2CN(Cc3ccccc3Br)[C@@H]([C@@H](O)Cc3ccccc3)C2C=CCC1 (stereo not given in full) | 1.13 |

| Structure (SMILES) | composite z-score |
| --- | --- |
| CC(=O)NCCCC[C@@H]1NC(=O)[C@@H]2C[C@H](C(=O)NCCCCCNC(=O)CS)[C@H](c3ccc(O)cc3)N2C1=O | -0.265 |
| C=C(C)[C@@H]1CC=C(C(O)C2C=CC3C(=O)NC(=O)C3N2Nc2ccccn2)CC1 (stereo not given in full) | 1.15 |
| CCCC=C(CCC)[C@@H](NC(=O)c1ccc(C(F)(F)F)cc1)c1ccccc1 | 0.788 |
| CO[C@@H]1COC(=O)[C@H](C)NC(=O)CC=C[C@@H](C)[C@H](NS(=O)(=O)c2ccc(C)cc2)COC(=O)CC=C[C@@H]1C | 0.0643 |
| COC(=O)C1=C(C)N(Cc2ccccc2)c2c(C(=O)OC)c(C(=O)OC)c(C(=O)OC)c(=O)n2[C@@H]1c1ccccc1 | 0.436 |
| CO[C@H]1COC(=O)[C@@H](Cc2ccccc2)NC(=O)[C@@H](C)COC(=O)CC=C[C@@H]1C | -0.0865 |
| CC(C)NC(=O)[C@@]1(Cc2ccccc2I)c2ccccc2C(=O)N(C2CCCCC2)[C@H]1c1ccc(CO)cc1 | 1.24 |
| COc1ccc([Si](C)(C)[C@H]2[C@H](CC(=O)N3Cc4ccccc4C[C@H]3CO)O[C@@]3(C(=O)N(Cc4cccc(N5CCOC5=O)c4)c4ccccc43)[C@@H]2C)cc1 | 0.533 |
| O=C1NC(=O)C2C1C=CC(C(O)C=Cc1ccc([N+](=O)[O-])cc1)N2Nc1ccccn1 (stereo not given) | 0.235 |
| CO[C@H]1COC(=O)CC=C[C@H](C)[C@@H](OC)COC(=O)CC=C[C@@H]1C | -1.11 |
| COc1cc(Cc2cc3c(c(CCc4ccccc4)n2)[Si](C(C)C)(C(C)C)OC3)cc(OC)c1OC | -0.162 |
| NC(=O)NCC#Cc1ccc2c(c1)[C@]1(C(=O)N2)[C@H](C(N)=O)[C@H]2C(=O)O[C@H](c3ccccc3)[C@H](c3ccccc3)N2[C@@H]1c1ccccc1OCCO | 1.01 |
| COCCOC(=O)N1C(=O)[C@@]2(c3cc(C#CCNC(N)=O)ccc31)[C@H](C(=O)N1CCCCCCC1)[C@H]1C(=O)O[C@H](c3ccccc3)[C@H](c3ccccc3)N1[C@@H]2c1ccccc1OCCO | 1.14 |
| C=CCC(OC(C)=O)[C@@H]1[C@@H](N(Cc2ccc(-c3ccccc3)cc2)C(=O)c2ccc(-c3ccccc3)cc2)c2cc(OCCCO)ccc2N1C(=O)Cc1ccc(OC)cc1 (stereo not given in full) | 0.328 |
| C[C@H]1C2[C@H](Cc3ccccc3)NC(=O)[C@]23C(=O)N[C@H](Cc2ccccc2)C(=O)N[C@@H](Cc2ccccc2)C(=O)NC/C=C\C/C=C/C3[C@@H]2O[C@]12C (stereo not given in full) | -0.318 |
| CCOC(=O)C1=C[C@@H](c2ccccc2)N(S(=O)(=O)c2ccc(C)cc2)[C@H]1c1ccc(F)cc1 | 1.14 |
| CC(C)[Si](OCCCNS(=O)(=O)c1ccc(Br)cc1)(C(C)C)C(C)C | 1.04 |
